Screening results as filed in PubChem BioAssay.
Rows were chosen to be rich in hits. Some 7.9% of all compounds tested hit in one or more screens of this group.
MCF10A rerep: inducers of DNA re-replication in MCF 10A breast cells; MCF 10A DNA re-replication, Hoechst nuclear intensity, 48 h; Potency, µM (doses to about 46.1 µM), for the others: at the top dose activity, positive = re-replication, actives largely listed as activators; actives 2.9% (n = 350,000); AID 624296; further: % of control where 0% means no effect; nearly all actives have a fitted effect of over 50% in size
HT1080 IDH1KD tx: HT-1080 IDH1 knockdown cell toxicity (counter line). HT-1080 IDH1 knockdown viability, ATP luminescence, 48 h. Potency, µM (titrated, usually from 46.1 µM), inactives show top-dose activity, negative = toxicity, hits mostly cytotoxic. actives 2% (n = 360,000);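 further: 0% = DMSO wells and -100% = cell-free medium wells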
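Using the IDH1-knockdown HT-1080 line run in the same batch and compound series as the NT line, viability after 48 h at 37 °C was determined by CellTiter-Glo luminescence and expressed as % activity.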
HT1080NT lethal: kills 2HG-producing HT-1080-NT fibrosarcoma cells; actives 1.6% (n = 360,000); Potency, µM (doses to about 46.1 µM), inactives show at the top dose activity, negative = less viability, actives largely listed as cytotoxic; HT-1080-NT fibrosarcoma viability, CellTiter-Glo ATP luminescence, 48 h;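 further: NT is the 2HG producing partner of a matched IDH1 knockdown line; 0% = DMSO-treated cells and -100% = media-only wells without cells; nearly all actives have a fitted effect of over 55% in size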
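Luminescent CellTiter-Glo readout after 48 hours of compound exposure at 37 degrees C defined viability of HT-1080-NT cells. Activity was normalized to DMSO wells and cell-free media wells; concentration-response curves were fitted and assigned curve classes.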
KB-V1 MDR tox: KB-V1 MDR subline cytotoxicity | actives 3.4% (n = 400,000) | KB-V1 MDR cells viability, CellTiter-Glo, 72 h | Potency, µM (top dose mostly 46.1 µM), hits mostly cytotoxic; further: on the % scale 0 is the no-effect control and ±100 the full control effect; nearly all actives have a fitted effect of over 60% in size
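In this primary screen, KB-V1 cells overexpressing P-gp are incubated with library compounds (lowest to highest concentration) for 72 h at 37 degrees C before a luminescent ATP viability read.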
SW480 rereplic: inducers of DNA re-replication in SW480 colon cancer cells; SW480 DNA re-replication, Hoechst DNA content imaging, 48 h; Potency, µM (top dose mostly 46.1 µM), for inactives: at the top dose re-replication activation, actives largely listed as activators; actives 1.8% (n = 340,000); AID 624297; further: % of control where 0% means no effect; nearly all actives have a fitted effect of over 55% in size
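SW480 cells exposed to compounds for 48 hr at 37 C, 5% CO2, then Hoechst-stained 40 min. Nuclear DNA content imaged by fluorescence scanning (405 nm excitation, 500-530 nm emission); re-replication scored as increased high-intensity nuclei.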
KB-3-1 tox: kills parental KB-3-1 adenocarcinoma cells | KB-3-1 viability, CellTiter-Glo ATP luminescence, 72 h | Potency, µM (doses to about 46.1 µM), usual class: cytotoxic | actives 1.4% (n = 400,000); further: on the % scale 0 is the no-effect control and ±100 the full control effect; nearly all actives have a fitted effect of over 60% in size
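Here the drug-naive KB-3-1 line serves as comparator for MDR sub-line selectivity; cells received compound titrations, 72 h at 37 °C, then CellTiter-Glo readout.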
* hit, by the source's call; i = inactive; u = inconclusive; x = not tested or not shown. The call rests on the fitted dose curve; in most records, active means well fitted curve in the direction sought with a large enough effect; inconclusive means small, poorly fitted or top-dose-only effect, or another doubt; inactive means no such curve, though single readings can be large; an effect the other way counts as inactive or inconclusive. Potency means the concentration at half of the fitted maximal effect.

SMILES	MCF10A rerep	HT1080 IDH1KD tx	HT1080NT lethal	KB-V1 MDR tox	SW480 rereplic	KB-3-1 tox
COc1ccc(NC(C)=O)cc1S(=O)(=O)N1CCc2ccccc21	u	-22%	-4%	i	-6%	i
CCN1/C(=C/c2ccc3cccc(C)c3[n+]2CC)Sc2ccccc21	18%	3.2µM*	u	i	2%	u
CCC(C)NC(=O)CSc1nc(-c2ccc(F)cc2)cc(C(F)(F)F)n1 (configuration not stated)	x	x	x	i	x	i
CCOC(=O)N1CCN(C(=S)Nc2cccc(C)c2)CC1	6%	8%	6%	18µM*	-14%	i
Cc1nc(C#N)nc(Oc2ccccc2)c1Cl	x	20%	16%	x	x	x
O=C(CSc1ccccc1)N1CCN(C(=O)c2ccco2)CC1	u	10%	20%	i	-9%	i
CCOc1ccc(-c2nc(C(N)=O)c3c(n2)n(-c2ccc4c(c2)OCO4)c(=O)n3CC)cc1	x	x	x	i	x	i
OCC1(Cc2cccc(C(F)(F)F)c2)CCN(Cc2cc(F)cc(F)c2)CC1	23µM*	u	18µM*	u	u	u
CCN(Cc1ccccc1)C(=O)Cn1ncc2c(=O)oc3ccc(C)cc3c21	x	x	x	i	x	i
COc1ccc(NC(=O)C2Cc3c(-c4cccc(C(C)=O)c4)ccnc3O2)cc1 (configuration not stated)	x	1.8µM*	u	u	x	4.1µM*
Cc1ccc(C(=O)NNc2ncnc3c2cnn3C)cc1	-1%	1%	15%	i	-52%	i
Cc1ccccc1-c1nc2ccc(Cl)cc2c(=O)n1O	-1%	-10%	-13%	i	-8%	i
COC(=O)[C@@]12C[C@@H](CC(=O)N3CCN(C(=O)C4CC4)CC3)C(=O)N(Cc3cccc4ccccc34)C1=CCC(C)(C)C2	x	u	u	u	x	i
Cc1ccc(C(=O)C2CCN(CC(=O)Nc3ccc4c(c3)OCCO4)CC2)cc1	25%	-19%	-8%	12µM*	1%	i
CC(=O)N1CCc2cc(S(=O)(=O)NC(Cc3ccccc3)C(=O)NCc3ccccc3)ccc21 (configuration not stated)	x	x	x	i	x	i
CCN(CC)CCn1c2ccccc2c2cnc(N=CN(C)C)c(C#N)c21	21µM*	u	u	u	5%	u
CC1(c2nnnn2Cc2ccccc2)CCC(=O)N1CCc1ccccc1F (configuration not stated)	x	-16%	0%	u	x	i
C=CCn1c(SCC(=O)N2CCN(c3ccccc3)CC2)nnc1-c1ccco1	9%	4%	1%	13µM*	-5%	i
Cc1cccc2cc(C#N)c(SCC(=O)N3CC(=O)Nc4ccccc43)nc12	0.65µM*	u	u	u	7.3µM*	0.82µM*
CCCCCn1cc2c(c1-c1ccccc1Br)c(=O)n(C)c(=O)n2C	x	x	x	i	x	i
Cc1nn(-c2cc(N3CCCCC3)ccc2N)c(=O)c2ccccc12	-1%	3%	3%	i	0%	i
O=C(N/N=C\C=C\c1ccco1)c1cc(-c2ccc3ccccc3c2)n[nH]1	7.3µM*	-8%	-20%	i	17%	i
O=C(CSc1nc(-c2ccco2)cc(C(F)(F)F)n1)Nc1ccc2c(c1)OCO2	-2%	u	u	18µM*	-7%	u
CCc1sc(Nc2cccc(C)c2)nc1-c1cc2cccc(OC)c2oc1=O	x	x	x	i	x	i
COc1ccc2[nH]c3c(c2c1)CCNC3C1CC=C(C)CC1 (configuration not stated)	0.58µM*	u	u	u	u	21µM*
SMILES	MCF10A rerep	HT1080 IDH1KD tx	HT1080NT lethal	KB-V1 MDR tox	SW480 rereplic	KB-3-1 tox
Cc1cccc2cc(CN(CC3CCCO3)C(=S)NCc3ccco3)c(=O)[nH]c12 (configuration not stated)	7%	u	-27%	4.1µM*	u	i
COc1cc(C)c(/C=C(\C#N)C(=O)Nc2cccc(C)c2)cc1C(C)C	21µM*	-2%	-3%	i	-2%	i
COc1ccc(S(=O)(=O)NCCc2sc(-c3cccnc3)nc2C)cc1OC	x	x	x	i	x	i
CCOc1ccc(S(=O)(=O)NCc2cccnc2)cc1NC(=O)c1ccccc1	-11%	1%	u	i	-9%	i
COc1ccc(-c2c(C#N)c(N)nc3c2CCc2ccccc2-3)cc1OC	1.6µM*	21µM*	u	5.2µM*	u	5.8µM*
Cc1cc(C)cc(-n2ccnc2SCC(=O)Nc2ccc(C)c(Cl)c2)c1	x	x	x	i	x	i
CSc1ccc(/C=C(\C#N)C(=O)NC2CCCCC2C)cc1 (configuration not stated)	18µM*	u	u	16µM*	u	u
O=C(NC1CCCCCC1)C1c2ccccc2C(=O)N1Cc1cccnc1 (configuration not stated)	-2%	3%	11%	12µM*	0%	i
Cc1c2ccccc2cc(Cc2ccccc2)[n+]1C	-21%	21µM*	0%	i	-5%	15µM*
CN1CCN(c2ccc(-c3ccc4ccccc4n3)cc2)CC1	13µM*	u	u	12µM*	u	i
O=C1C2CCC(C2)C1CN1CCOCC1 (configuration not stated)	-1%	2%	0%	i	-5%	i
O=C(C=P(c1ccccc1)(c1ccccc1)c1ccccc1)c1ccccc1-c1ccccc1C(=O)C=P(c1ccccc1)(c1ccccc1)c1ccccc1	63%	7.3µM*	13µM*	i	13µM*	u
Cc1ccc(NC(=O)COC(=O)CCC2CCCC2)c(Br)c1	-3%	3%	2%	i	4%	i
Cc1nn2c(Nc3ccc(F)cc3)c3c(nc2c1-c1ccccc1)CCC3	18%	9%	8%	u	-5%	i
